13 molecules from PubChem BioAssay (NCATS) can be followed below.

“And” between values parts separate entries of the source, which are not always exact repeats. Identical values can stand only once. Inconclusive results are not listed. The source made the active and inactive calls. Unless noted, calls follow the shape of the dose curve; as a rule, active = well fitted curve in the direction sought with a large enough effect; inconclusive = small, poorly fitted or top-dose-only effect, or another doubt; inactive = no such curve, though single readings can be large; an effect the other way counts as inactive or inconclusive.

Experiment [1] in a line: High-throughput drug toxicity screening in the BPDCN cell line Gen2.2 (AID 1224824; call rule not given here;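 also: cells exposed to compounds for 48 h before reading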). Conditions: Gen2.2 BPDCN cells; at 45.8 µM (top of the series) unless noted. An outline of the steps:
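CellTiter-Glo luminescence read after 48 h compound exposure at 37 C defines viability; percent activity set with DMSO as 100% and bortezomib (9.2 uM final) as 0%. 500 exponentially growing cells per well, RPMI plus 10% FBS.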

A short description of experiment [2]: High-throughput drug toxicity screening in the BPDCN cell line Cal-1 (AID 1224825; call rule not given here). Conditions: Cal-1 BPDCN cell viability, qHTS; at 45.8 µM (top of the series) unless noted. In outline:
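Exponentially growing Cal-1 cells, 500 per well in phenol red-free RPMI with 10% FBS, were exposed to compounds for 48 h at 37 °C, 5% CO2. Viability was read by CellTiter-Glo luminescence and normalised to DMSO (100%) and 9.2 uM bortezomib (0%).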
On the technique in general: In qHTS, concentration-response curves come from the screen itself.

Experiment [3] is described as follows: qHTS assay for measurement of the activity of small molecule inhibitors on Zika virus induced Caspase-3 activity in human iPSC derived neural progenitor cells (hNPCs) (AID 1224857). Also: nearly all actives have a fitted effect of over 65% in size. Also: potency is read from the fitted curve at half-maximal effect. An outline of the steps:
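hNPCs seeded 350 cells/well, cultured 16–20 h; compounds added 1 h before ZIKV (2 FFU/cell), 37 C 6 h. Caspase-Glo 3/7 luminescence after 30 min RT; % inhibition from induction scaled to uninfected (0%) and infected (100%) wells.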

Experiment [4] can be described thus: qHTS assay for measurement of the activity of small molecule inhibitors on Zika virus induced Caspase-3 activity in human astrocytoma cells (AID 1224859).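 Also: plate controls were ZIKV-infected untreated cells for no effect and uninfected cells for full effect.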 An outline of the steps:
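Luminescence read-out (Caspase-Glo 3/7, 30 min RT) of caspase activity in SNB-19 cells infected 6 h with ZIKV, 2 FFU/cell, after 1 h compound pretreatment; % inhibition from induction normalised to uninfected (0%) and infected (100%) wells.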

Experiment [5] is described as follows: qHTS Screen of the MIPE 4.0 Collection Against Ewings Sarcoma (RDES) (AID 1259252). Also: nearly all actives have a fitted effect of over 35% in size. Also: potency is read from the fitted curve at half-maximal effect. An outline of the steps:
(§1)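 Here, cells in 5% FBS RPMI were exposed for two days (48 h) to compound dilutions added four hours after plating. ATP-based CellTiter-Glo luminescence measured viability, normalized to vehicle and no-cell blanks.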

Experiment [6] in a line: qHTS Screen of the MIPE 4.0 Collection Against Ewings Sarcoma (EW8) (AID 1259255). Also: nearly all actives have a fitted effect of over 35% in size. Also: potency is read from the fitted curve at half-maximal effect.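 As to viability: 100% = DMSO-treated cells and 0% = medium-only wells without cells.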 In outline: as §1
Experiment [7] in a line: qHTS Screen of the MIPE 4.0 Collection Against Ewings Sarcoma (TC32) (AID 1259256). Also: nearly all actives have a fitted effect of over 45% in size. Also: potency is read from the fitted curve at half-maximal effect. In outline:
as §1

Experiment [8] is described as follows: P-glycoprotein substrates identified in KB-8-5-11 adenocarcinoma cell line, qHTS therapeutic library screen (AID 1346987). Also: nearly all actives have a fitted effect of over 65% in size. Also: potency is read from the fitted curve at half-maximal effect. In outline: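 P-gp-mediated resistance screen: KB-8-5-11 cells treated 72 h with compounds in dose-response. CellTiter-Glo viability.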
Experiment [9] in a line: qHTS Screen of the MIPE 4.0 Collection Against Ewings Sarcoma (TC71) (AID 1259253). Also: nearly all actives have a fitted effect of over 40% in size. Also: potency is read from the fitted curve at half-maximal effect. In outline:
as §1

A short description of experiment [10]: P-glycoprotein substrates identified in KB-3-1 adenocarcinoma cell line, qHTS therapeutic library screen (AID 1346986). Also: nearly all actives have a fitted effect of over 60% in size. In outline:
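KB-3-1 parental cells and P-gp-overexpressing KB-8-5-11 (colchicine omitted during assay) plated at 500 cells/well, dosed in dose-response, incubated 72 h at 37 degree C. CellTiter-Glo luminescence read; KB-8-5-11 also tested with tariquidar.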

As to `C=C1C(=CC=C2CCC[C@]3(C)[C@@H]([C@H](C)CCCC(C)(C)O)CC[C@@H]23)C[C@@H](O)C[C@@H]1O`, the cell viability, % of control (lower = more cytotoxic) in experiment [1] was determined as 20.5%. Further, the viability (% of control) in experiment [2] was found to be 6.91%. The Potency entry in experiment [3], in experiment [4] and in experiment [8] was “inactive” throughout. In addition, the Potency in experiment [5] is 2640 nM (active); in experiment [6], 5260 nM (active); in experiment [7] it was 3720 nM (active).

For `CN(C)c1ccc2cc(C(=O)N[C@@H](CCCN=C(N)CCl)C(=O)NCc3ccccc3)ccc2c1`, the cell viability, % of control (lower = more cytotoxic) in experiment [1] worked out at 1.99%. For the same molecule, the viability (% of control) in experiment [2] worked out at 2.66%. Further, the Potency is 20900 nM (active) in experiment [3]; 833 nM (active) in experiment [5]; 11800 nM (active) in experiment [9]; 9350 nM (active) in [6]; 7430 nM (active) in [7]. In experiment [8], the Potency entry is “inactive”.

Regarding `O=C(O)C(=O)Nc1cccc(C2=NN=N[N]2)c1`, the cell viability, % of control (lower = more cytotoxic) in experiment [1] amounted to 222%. Besides, the viability (% of control) in [2] was found to be 113%. For the same molecule, the Potency result in [3], in experiment [5], in [6], in experiment [7] and in experiment [8] was “inactive” in each case.

As to `CN(C)c1ccc(C(=O)NCCCCCCC(=O)NO)cc1`, in experiment [1], the cell viability, % of control (lower = more cytotoxic) was found to be 15.8%. For the same molecule, the viability (% of control) in [2] came to 4.88%. Besides, in experiment [3], the Potency result is “inactive”. Besides, the Potency in [5] is 662 nM (active); in experiment [9] it was 590 nM (active); in experiment [6], 526 nM (active); in experiment [7], 296 nM (active); in [8] it was 3720 nM (active).

`C#CCC(Cc1cnc2nc(N)nc(N)c2n1)c1ccc(C(=O)N[C@@H](CCC(=O)O)C(=O)O)cc1` (some centres not stated): the cell viability, % of control (lower = more cytotoxic) in experiment [1] was found to be 51.7%. The viability (% of control) in experiment [2] turned out to be 36.9%. Further, the Potency result in experiment [3] and in [4] was “inactive” each time. Further, the Potency in experiment [5] was 37.2 nM (active); in experiment [6], 37.2 nM (active); in experiment [7], 33.2 nM (active); in experiment [8], 41.8 nM (active).

On to `CC(=O)[C@]1(O)Cc2c(O)c3c(c(O)c2[C@@H](O[C@H]2C[C@H](N)[C@@H](O)[C@H](C)O2)C1)C(=O)c1ccccc1C3=O`, for which, in [1], the cell viability, % of control (lower = more cytotoxic) came to 6.08%. The viability (% of control) in [2] came to 4.63%. In addition, the Potency entry in experiment [3] is “inactive”. Besides, the Potency in experiment [5] is 59 nM (active); in experiment [9], 37.2 nM (active); in [6], 18.7 nM (active); in experiment [7] it was 4.7 nM (active); in [8], 833 nM (active).

Take `C[C@H](NC(=O)Cc1cc(F)cc(F)c1)C(=O)N[C@H](C(=O)OC(C)(C)C)c1ccccc1`: the cell viability, % of control (lower = more cytotoxic) in experiment [1] is 89%. Moreover, the viability (% of control) in experiment [2] was found to be 96.1%. In addition, the Potency result in experiment [3], in experiment [5], in [9], in experiment [6] and in experiment [7] was “inactive” throughout. For the same molecule, the Potency in experiment [8] was 18700 nM (active).

Consider `CC(C)[C@H](CO)Nc1nc(Nc2cccc(Cl)c2)c2ncn(C(C)C)c2n1`, for which the cell viability, % of control (lower = more cytotoxic) in experiment [1] turned out to be 2.15%. Further, the Potency entry in experiment [3] was “inactive”. In addition, the Potency in experiment [5] is 5900 nM (active); in experiment [9], 7430 nM (active); in experiment [6] it was 16600 nM (active); in experiment [7], 10500 nM (active); in experiment [8], 10.5 µM (active) and 20.6 µM (active).

As for `C[C@@]12C[C@@]3(O)O[C@@H](O1)[C@]1(COC(=O)c4ccccc4)[C@@H]3C[C@@]12O[C@@H]1O[C@H](CO)[C@@H](O)[C@H](O)[C@@H]1O`, the cell viability, % of control (lower = more cytotoxic) in experiment [1] came out at 109%. For the same molecule, the Potency entry in experiment [3], in [4], in [5], in experiment [9], in experiment [6] and in [7] was “inactive” in each case. Moreover, the Potency result in experiment [10] and in [8] was “inactive” in each case.

Consider `COc1ccc(C=Cc2cc(OC)c(OC)c(OC)c2)cc1NC(=O)[C@H](N)CO`, for which, in experiment [1], the cell viability, % of control (lower = more cytotoxic) came to 6.82%. Further, the Potency entry in experiment [3], in [4] and in [7] was “inactive” throughout. For the same molecule, the Potency in experiment [5] is 2.3 nM (active); in experiment [9], 3.3 nM (active); in [6], 4.2 nM (active); in experiment [8] it was 5.9 nM (active).

With `C[C@](Cc1c[nH]c2ccccc12)(NC(=O)OC1C2CC3CC(C2)CC1C3)C(=O)NC[C@H](NC(=O)CCC(=O)O)c1ccccc1` (some centres not stated), in experiment [1], the cell viability, % of control (lower = more cytotoxic) was found to be 308%. The Potency entry in experiment [3], in experiment [4], in [5], in experiment [9], in experiment [6] and in experiment [7] was “inactive” throughout. In addition, in experiment [8], the Potency entry was “inactive”.

For `CC(=O)OCC(=O)[C@@]12N=C(C)O[C@H]1C[C@H]1[C@@H]3CCC4=CC(=O)C=C[C@]4(C)[C@@H]3[C@@H](O)C[C@@]12C`, the cell viability, % of control (lower = more cytotoxic) in experiment [1] turned out to be 94.7%. The viability (% of control) in experiment [2] was 57.7%. Besides, the Potency result in experiment [3], in [5], in experiment [6], in experiment [7] and in experiment [8] was “inactive” throughout.

Regarding `NC[C@H]1O[C@H](O[C@H]2[C@@H](O)[C@@H](O[C@H]3O[C@H](CO)[C@@H](O)[C@H](N)[C@@H]3O)[C@H](N)C[C@@H]2N)[C@H](N)C[C@H]1O`, in [1], the cell viability, % of control (lower = more cytotoxic) was 200%. The Potency result in experiment [3], in experiment [4], in experiment [5], in [9], in [6] and in experiment [7] was “inactive” each time. In addition, in experiment [8], the Potency result was “inactive”.
